# Reference: PubChem BioAssay (EPA / NIEHS)
# “And” between values parts separate entries of the source, which are not always exact repeats. Identical values can stand only once. Inconclusive results are not listed. The source made the active and inactive calls. The calls were made as follows: active = hit-call score of the fitted dose curve at least 0.9, where 1 is the maximum; inconclusive = response in the unintended direction; inactive = score below 0.9.
# Experiment: ATG_XTT_Cytotoxicity: Cytotoxicity Assessment in the Attagene TRANS-FACTORIAL HepG2 Assay (AID 2283584);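 as to AC50: cells exposed to compound for 24 h before reading; active means loss of viability signal versus DMSO baseline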
# Procedure: ATG_XTT_Cytotoxicity is a cell-based, single-readout assay that uses HepG2, a human liver cell line, with measurements taken at 24 hours after chemical dosing in a 24-well plate.ATG_XTT_Cytotoxicity is one of one assay component(s) measured or calculated from the ATG_XTT_Cytotoxicity assay. It is designed to make measurements of cell number, a form of viability reporter, as detected with […] signals by XTT cytotoxicity assay technology.Data from the assay component ATG_XTT_Cytotoxicity was analyzed into 1 assay endpoint. This assay endpoint, ATG_XTT_Cytotoxicity, was analyzed in the positive analysis fitting direction relative to DMSO as the negative control and baseline of activity. Using a type of viability reporter, loss-of-signal activity can be used to understand changes in the viability. Furthermore, this assay endpoint can be referred to as a primary readout, because the performed assay has only produced 1 assay endpoint. To generalize the intended target to other relatable targets, this assay endpoint is annotated to the cell cycle intended target family, where the subfamily is cytotoxicity.
# Human liver HepG2 cells are transiently transfected with multiple reporter transcription units (MRTUs) in 6-well plates using FuGene 6 reagent (Roche; 3 ml FuGene/1 mg DNA). The MRTU constructs are regulated by a cis-regulating element (promoter). […] A major difference between the CIS and TRANS system is that in CIS activities of endogenous TFs are measured, whereas the TRANS assay evaluates changes in activities of exogenous, chimeric NR-Gal4 proteins. […] At the end of 24 hour incubation, total RNA was isolated using TriZol reagent (Invitrogen). The isolated RNA is then reverse-transcribed using oligo(dT) primer and Mo-MLV reverse transcriptase (Invitrogen) with DNAse I (Ambion) treatment for 30 min. The one-tenth of the produced cDNA was amplified by PCR using Taq DNA polymerase (Invitrogen) and two reporter sequence-specific primers. The PCR products were fluorescently labeled by primer extension with 6-arboxyfluorescein (6-FAM) 5'-labeled reporter sequence-specific primer (2 min at 95 C, 20 s at 68 C and 10 min at 72 C) and these products were digested with 5U of HpaI (New England Biolabs) for 2h at 37 C. The fragments were purified using Qiaquick PCR columns (Qiagen), analyzed on an ABI 3130xL genetic analyzer (Applied Biosystems) with peak positions identified by using a set of X-rhodamine (ROX)-labeled MapMarker1000 molecular weight standards (BioVentures). The raw capillary electrophoresis data was processed using Attagraph software (Attagene).
SMILES,outcome,AC50
O=P(OCC(Br)CBr)(OCC(Br)CBr)OCC(Br)CBr (stereo not given),inactive,–
O=C(CBr)OCc1ccccc1,inactive,–
O=[N+]([O-])c1ccc(Cl)c(Cl)c1,inactive,–
c1ccc2c(c1)sc1ccccc12,inactive,–
N#Cc1cc([N+](=O)[O-])ccc1N,inactive,–
O=P(Oc1ccccc1)(Oc1ccccc1)Oc1ccccc1,inactive,–
CC1(C)CN=C(NN=C(/C=C/c2ccc(C(F)(F)F)cc2)/C=C/c2ccc(C(F)(F)F)cc2)NC1,inactive,–
CCCCc1ccccc1,inactive,–
CC(C)CBr,inactive,–
O=c1ssc(Cl)c1Cl,inactive,–
CC(Cl)CN(C)C (stereo not given),inactive,–
c1ccc2c(c1)Nc1ccccc1S2,inactive,–
CCCCOCCOP(=O)(OCCOCCCC)OCCOCCCC,inactive,–
Nc1ccc(Cl)cc1,inactive,–
CCN(CC)c1ccccc1,inactive,–
CC(O)C#N (stereo not given),inactive,–
CCOP(=S)(Oc1ccc([N+](=O)[O-])cc1)c1ccccc1 (stereo not given),inactive,–
N#Cc1c(-c2ccc(Cl)cc2)[nH]c(C(F)(F)F)c1Br,inactive,–
CSC(C)(C)C=NO,inactive,–
Nc1ccc(Sc2ccc(N)cc2)cc1,inactive,–

SMILES,outcome,AC50
C/C(=N\NC(=O)Nc1cc(F)cc(F)c1)c1ncccc1C(=O)O,inactive,–
O=c1[nH]c2ccccc2c(=O)o1,inactive,–
CCOP(=S)(OCC)SCSc1ccc(Cl)cc1,inactive,–
CCOP(=S)(NC(C)C)Oc1ccccc1C(=O)OC(C)C (stereo not given),inactive,–
COP(=O)(O)OC,inactive,–
CC1=C(C(=O)Nc2ccccc2)S(=O)(=O)CCO1,inactive,–
CC(C)Nc1ccc(Nc2ccccc2)cc1,inactive,–
CCC1(c2ccccc2)C(=O)N=C(O)NC1=O (stereo not given),inactive,–
Cc1ccc2c(c1N)C(=O)c1ccccc1C2=O,inactive,–
COC(N)=O,inactive,–
CCOc1ccc(C(C)(C)COCc2cccc(Oc3ccccc3)c2)cc1,inactive,–
NNC(N)=S,inactive,–
CCCN(CCC)c1c([N+](=O)[O-])cc(C(C)C)cc1[N+](=O)[O-],inactive,–
CO/N=C(/C(=O)OC)c1ccccc1COc1ccccc1C,inactive,–
CC(C)(C)OOC(C)(C)C,inactive,–
CCCCCCCc1ccc(O)cc1,–,152 µM (active) and 185 µM (active) and 129 µM (active)
Nc1ccc([N+](=O)[O-])cc1Cl,inactive,–
CCOP(=O)(O)C(N)=O,inactive,–
O=C(O)C1C(C(=O)O)C2(Cl)C(Cl)=C(Cl)C1(Cl)C2(Cl)Cl (stereo not given),inactive,–
CCOP(=S)(S)OCC,inactive,–
